Experimental data from PubChem BioAssay (Tox21).
Inconclusive results are not listed. Where a call stands in place of a potency, no number is given. Values without a mark were called inactive. The source made the active and inactive calls. Unless noted, how the calls were made is not given here.

Assay: qHTS assay to identify small molecule antagonists of the estrogen related receptor signaling pathway with the pleiotropic PPARgamma coactivator (PGC) from Tox21 10K library - cell viability counter screen (AID 1224840; active means well fitted cell-killing curve with a large enough effect in the repeat runs, not every such curve was filed as active; further: nearly all actives have a fitted effect of over 40% in size)
Settings: PGC/ERR reporter cells viability, CellTiter-Fluor, 17.5 h; series mostly up to 92.4 µM
Outline: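 Seeded PGC/ERR cells (2,000/well, 6 h, 37 C/5% CO2) get compound by pin tool; 17.5 h incubation at 37 C; CellTiter-Fluor added, 30 min, fluorescence measured.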

SMILES	Potency
C#CCN1C(=O)COc2cc(F)c(N3C(=O)C4=C(CCCC4)C3=O)cc21	inactive
[As]#[In]	inactive
N#CCBr	inactive
CCC(C)n1c(=O)[nH]c(C)c(Br)c1=O (stereo not drawn)	inactive
CCS(=O)(=O)CCSP(=O)(OC)OC	inactive
C=C(C)CN(CC)c1c([N+](=O)[O-])cc(C(F)(F)F)cc1[N+](=O)[O-]	inactive
Fc1cc(Br)ccc1CBr	inactive
OCCSCSCCO	inactive
CCCCOC(=O)[C@@H](C)Oc1ccc(Oc2ccc(C#N)cc2F)cc1	inactive
CCC#N	inactive
CCC(=O)c1ccccc1	inactive
CCOC(=O)C1(c2ccccc2)CCN(CCc2ccc(N)cc2)CC1	inactive
CSc1ccc(C(=O)C(C)(C)N2CCOCC2)cc1	inactive
N#CCNCC#N	inactive
CC(=O)CCc1ccc2c(c1)OCO2	inactive

Assay: qHTS assay to identify small molecule antagonists of the estrogen related receptor signaling pathway with the pleiotropic PPARgamma coactivator (PGC) from Tox21 10K library (AID 1224841); further: actives are mostly falling curves and most rising ones were filed inactive; nearly all actives have a fitted effect of over 50% in size
Settings: PGC/ERR reporter cell line, ONE-Glo luciferase, 18 h; series mostly up to 92.4 µM
Outline: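 Test chemicals dissolved in DMSO were applied to pre-incubated (6 h) PGC/ERR cells at 2,000 cells/well for an 18 h, 37 C treatment; reporter luminescence was then read using One-Glo.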

SMILES	Potency	activity, negative = inhibition
COCC(=O)N(c1c(C)cccc1C)N1CCOC1=O	inactive	–
CC(=O)Nc1cc([As](=O)(O)O)ccc1O	inactive	–
CNNC	inactive	–
CCC(Cl)[N+](=O)[O-] (stereo not drawn)	inactive	–
CC(Cl)(Cl)[N+](=O)[O-]	inactive	–
Cc1ncc2n1-c1ccc(Cl)cc1C(c1ccccc1F)=NC2	inactive	–
CC1=C(C(=O)O)N2C(=O)[C@@H](N)[C@H]2SC1	–	1.75% [at 19 µM]
Cc1nnc2n1-c1sc(CCC(=O)N3CCOCC3)cc1C(c1ccccc1Cl)=NC2	inactive	–
CC1CCCCC1NC(=O)Nc1ccccc1 (stereo not drawn)	inactive	–
CCCSP(=S)(OCC)Oc1ccc(Cl)cc1Cl (stereo not drawn)	inactive	–
CNC(=O)N(C)c1nc2ccccc2s1	inactive	–
CNC(=O)Oc1ccccc1C1OCCO1	inactive	–
CCOc1nc(C(Cl)(Cl)Cl)ns1	inactive	–
O=CNC(N1CCN(C(NC=O)C(Cl)(Cl)Cl)CC1)C(Cl)(Cl)Cl (stereo not drawn)	inactive	–
Cc1cc(C)nc(Nc2ccccc2)n1	inactive	–
CCCCC(=O)Cl	inactive	–
CCCCN(CCCCO)N=O	inactive	–
COc1cccc2c1cc([N+](=O)[O-])c1c(C(=O)O)cc3c(c12)OCO3	inactive	–
C[C@]12CC[C@H]3[C@@H](CCC4=CC(=O)CC[C@@]43C)[C@@H]1CC[C@@H]2C(=O)O	inactive	–
[As]#[In]	inactive	–
N#CCBr	inactive	–
CCC(C)n1c(=O)[nH]c(C)c(Br)c1=O (stereo not drawn)	inactive	–
CCS(=O)(=O)CCSP(=O)(OC)OC	inactive	–
C=C(C)CN(CC)c1c([N+](=O)[O-])cc(C(F)(F)F)cc1[N+](=O)[O-]	inactive	–
CCCCOC(=O)[C@@H](C)Oc1ccc(Oc2ccc(C#N)cc2F)cc1	inactive	–
CCC#N	inactive	–
N#CCNCC#N	inactive	–
CC(=O)CCc1ccc2c(c1)OCO2	inactive	–
